Data: PubChem BioAssay (NCATS)
Inconclusive results are not listed. Active and inactive are the calls of the source. Calls come from the whole dose curve; as a rule, active = well fitted curve in the direction sought with a large enough effect; inconclusive = small, poorly fitted or top-dose-only effect, or another doubt; inactive = no such curve, though single readings can be large; an effect the other way counts as inactive or inconclusive.

Columns and labels:
[1] = Quantitative High-Throughput drug screen in 47 multiple myeloma cell lines against the NCATS MIPE library collection: FR4_PLB cell viability assay (AID 1918924; note: nearly all actives have a fitted effect of over 35% in size)
Procedure, shortened: (§1)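 Luminescent ATP measurement with CellTiter-Glo gives viability, scaled between DMSO-only wells (100%) and media-only wells (0%). Cells, 500 per well, faced library compounds for 48 hours at 37C.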

[2] = Quantitative High-Throughput drug screen in 47 multiple myeloma cell lines against the NCATS MIPE library collection: Delta47_JCRB cell viability assay (AID 1918925; note: nearly all actives have a fitted effect of over 45% in size)
Procedure, shortened: (§2)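 Viability readout: CellTiter-Glo luminescence following 5 min room-temperature incubation with reagent. Prior exposure: 48 h, 37C, humidified 5% CO2, 500 cells per well.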

[3] = Quantitative High-Throughput drug screen in 47 multiple myeloma cell lines against the NCATS MIPE library collection: EJM_DSMZ cell viability assay (AID 1918926; note: nearly all actives have a fitted effect of over 30% in size)
Procedure, shortened: as §2

[4] = Quantitative High-Throughput drug screen in 47 multiple myeloma cell lines against the NCATS MIPE library collection: AMO1_DSMZ cell viability assay (AID 1918927; note: nearly all actives have a fitted effect of over 30% in size)
Procedure, shortened: as §2

[5] = Quantitative High-Throughput drug screen in 47 multiple myeloma cell lines against the NCATS MIPE library collection: ARP1_JJKsccF8 cell viability assay (AID 1918928; note: nearly all actives have a fitted effect of over 40% in size)
Procedure, shortened: (§3)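 Here, 48 h treatment with MIPE 4.0 agents at 37 °C preceded an ATP luminescence read. Plating density was 500 cells per well.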

[6] = Quantitative High-Throughput drug screen in 47 multiple myeloma cell lines against the NCATS MIPE library collection: Karpas620_DSMZ cell viability assay (AID 1918959); note: nearly all actives have a fitted effect of over 30% in size
Procedure, shortened: as §1

[7] = Quantitative High-Throughput drug screen in 47 multiple myeloma cell lines against the NCATS MIPE library collection: Karpas417_ECACC cell viability assay (AID 1918961); settings: Karpas417 myeloma viability, CellTiter-Glo ATP luminescence, 48 h; viability (% of DMSO): at 45.8 µM (top of the series)
Procedure, shortened: (§4)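 Steps: seed 500 cells per well; pin-transfer MIPE 4.0 library; incubate 48 h at 37C, 5% CO2, humidified; add CellTiter-Glo, 5 min room temperature; read luminescence.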

[8] = Quantitative High-Throughput drug screen in 47 multiple myeloma cell lines against the NCATS MIPE library collection: JIM3_ECACC cell viability assay (AID 1918963; note: nearly all actives have a fitted effect of over 35% in size)
Procedure, shortened: as §1

[9] = Quantitative High-Throughput drug screen in 47 multiple myeloma cell lines against the NCATS MIPE library collection: JIM1_ECACC cell viability assay (AID 1918964)
Procedure, shortened: as §2

[10] = Quantitative High-Throughput drug screen in 47 multiple myeloma cell lines against the NCATS MIPE library collection: INA6_PLB cell viability assay (AID 1918965; note: nearly all actives have a fitted effect of over 55% in size)
Procedure, shortened: as §4

[11] = Quantitative High-Throughput drug screen in 47 multiple myeloma cell lines against the NCATS MIPE library collection: JJN3_DSMZ cell viability assay (AID 1918966; note: nearly all actives have a fitted effect of over 50% in size)
Procedure, shortened: as §2

[12] = Quantitative High-Throughput drug screen in 47 multiple myeloma cell lines against the NCATS MIPE library collection: H1112_PLB cell viability assay (AID 1918967; note: nearly all actives have a fitted effect of over 30% in size)
Procedure, shortened: as §2

[13] = Quantitative High-Throughput drug screen in 47 multiple myeloma cell lines against the NCATS MIPE library collection: Karpas25_ECACC cell viability assay (AID 1918968; note: nearly all actives have a fitted effect of over 35% in size)
Procedure, shortened: as §2

[14] = Quantitative High-Throughput drug screen in 47 multiple myeloma cell lines against the NCATS MIPE library collection: KMS27_JCRB cell viability assay (AID 1918970); settings: KMS27 myeloma cells, CellTiter-Glo ATP viability, 48 h; viability (% of DMSO): at 45.8 µM (top of the series); note: nearly all actives have a fitted effect of over 30% in size
Procedure, shortened: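 ATP-based viability (CellTiter-Glo luminescence) is measured in cells treated 48 h with approved and investigational drugs at 37 °C. Controls are DMSO-only wells for full viability and media-only wells for none.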

[15] = Quantitative High-Throughput drug screen in 47 multiple myeloma cell lines against the NCATS MIPE library collection: KMS12BM_JCRB cell viability assay (AID 1918971); note: nearly all actives have a fitted effect of over 35% in size
Procedure, shortened: as §4

[16] = Quantitative High-Throughput drug screen in 47 multiple myeloma cell lines against the NCATS MIPE library collection: ARD_JJKsccE7 cell viability assay (AID 1918929)
Procedure, shortened: as §2

[17] = Quantitative High-Throughput drug screen in 47 multiple myeloma cell lines against the NCATS MIPE library collection: KMM1_JCRB cell viability assay (AID 1918960); note: nearly all actives have a fitted effect of over 30% in size
Procedure, shortened: as §3

[18] = Quantitative High-Throughput drug screen in 47 multiple myeloma cell lines against the NCATS MIPE library collection: KHM11_PLB cell viability assay (AID 1918962); note: nearly all actives have a fitted effect of over 35% in size
Procedure, shortened: as §1

Measured: Potency
Potency is the fitted concentration of half-maximal effect.

O=C(Nc1ncc(SCCN2CCCC2)s1)[C@]1(c2ccc(S(=O)(=O)C3CC3)cc2)C[C@@H]1C1CCCCC1
active: [1] 18.7 µM | [2] 14.8 µM | [3] 18.7 µM | [4] 8.33 µM | [5] 26.4 µM | [6] 8.33 µM | [7] 10.5 µM | [8] 20.9 µM | [9] 6.62 µM | [10] 16.6 µM | [11] 16.6 µM | [12] 23.5 µM | [13] 18.7 µM | [14] 7.43 µM | [15] 23.5 µM

CN(C)CCN(C)C(=O)c1ccc(NC(=O)Nc2ccc(-c3nc(N4CCOCC4)c4ccn(CC(F)(F)F)c4n3)cc2)cc1
active: [1] 0.0372 µM | [2] 0.0264 µM | [3] 0.209 µM | [4] 0.418 µM | [5] 0.0264 µM | [16] 0.0235 µM | [8] 0.105 µM | [9] 0.001 µM | [11] 0.0372 µM | [12] 3.32 µM | [14] 0.001 µM | [15] 0.209 µM

C[C@@H]1O[C@@H](O[C@H]2CC[C@@]3(C)[C@H](CC[C@@H]4[C@H]3C[C@@H](O)[C@]3(C)[C@@H](C5=CC(=O)OC5)CC[C@]43O)C2)C[C@H](O)[C@@H]1O[C@H]1C[C@H](O)[C@H](O[C@H]2C[C@H](O)[C@@H](O)[C@@H](C)O2)[C@H](C)O1 (stereo in doubt)
active: [1] 0.0762 µM | [2] 0.241 µM | [3] 0.27 µM | [4] 0.0679 µM | [5] 0.171 µM | [6] 0.171 µM | [17] 0.0762 µM | [7] 0.152 µM | [18] 0.152 µM | [8] 0.191 µM | [9] 0.0679 µM | [10] 0.171 µM | [11] 0.34 µM | [12] 0.34 µM | [13] 0.241 µM | [14] 0.0959 µM | [15] 0.215 µM

N#CC(c1ccc(Cl)cc1)c1c(Cl)cc(-n2ncc(=O)[nH]c2=O)cc1Cl (stereo unspecified)
inactive: [1]
active: [2] 23.5 µM | [3] 16.6 µM | [4] 5.26 µM | [16] 18.7 µM | [6] 10.5 µM | [17] 5.9 µM | [18] 0.372 µM | [9] 20.9 µM | [10] 23.5 µM | [11] 16.6 µM | [13] 8.33 µM | [14] 5.9 µM | [15] 20.9 µM

CCC(=C(c1ccc(O)cc1)c1ccc(OCCNC)cc1)c1ccccc1
active: [1] 26.4 µM | [2] 5.9 µM | [3] 23.5 µM | [4] 20.9 µM | [8] 20.9 µM | [10] 2.64 µM | [11] 18.7 µM | [12] 23.5 µM | [13] 18.7 µM | [15] 29.6 µM

OC1CCC(Nc2ncc3nc(Nc4c(F)cc(F)cc4F)n([C@@H]4CCOC4)c3n2)CC1 (stereo partly specified)
active: [2] 8.33 µM | [3] 0.0012 µM | [4] 16.6 µM | [5] 33.2 µM | [17] 11.8 µM | [9] 16.6 µM | [10] 14.8 µM | [15] 23.5 µM
inactive: [1] | [6]

CON(C)C(=O)N1N=C(c2cc(F)ccc2F)S[C@]1(CCCN)c1ccccc1
active: [4] 0.001 µM | [16] 0.001 µM | [14] 0.001 µM
inactive: [1] | [2] | [3] | [8] | [10] | [12] | [15]

COc1cccc(OC)c1-c1cc(C(=O)NC2(C(=O)O)C3CC4CC(C3)CC2C4)nn1-c1ccnc2cc(Cl)ccc12 (stereo unspecified)
inactive: [1] | [2] | [3] | [4] | [16] | [6] | [17] | [18] | [8] | [12] | [13] | [14]

O=C1NC(=O)C(c2cnc3ccccn23)=C1c1cn2c3c(cccc13)CN(C(=O)N1CCOCC1)CC2
active: [1] 0.0053 µM | [2] 1.05 µM | [3] 0.187 µM | [5] 0.0066 µM | [16] 0.0042 µM | [17] 13.2 µM | [18] 0.001 µM | [10] 0.001 µM | [12] 1.48 µM | [13] 0.001 µM

C[C@H]1O[C@@H](n2cc(F)c(=O)[nH]c2=O)[C@H](O)[C@H]1O
inactive: [1] | [3] | [5] | [7] | [11]
active: [2] 14.8 µM | [16] 1.32 µM | [17] 5.26 µM | [8] 11.8 µM | [10] 13.2 µM | [13] 18.7 µM | [15] 16.6 µM

CN[C@H]1[C@@H](O[C@@H]2[C@H](O[C@@H]3[C@@H](O)[C@@H](O)[C@@H](N=C(N)N)[C@@H](O)[C@@H]3N=C(N)N)O[C@H](C)[C@@]2(O)C=O)O[C@@H](CO)[C@@H](O)[C@H]1O
inactive: [1] | [2] | [3] | [5] | [6] | [17] | [8] | [9] | [10] | [12] | [13] | [14] | [15]

O=C1C(CCC(O)c2ccc(F)cc2)C(c2ccc(O)cc2)N1c1ccc(F)cc1 (stereo unspecified)
inactive: [1] | [2] | [3] | [4] | [5] | [6] | [9] | [10] | [12] | [13] | [15]

CCOC(=O)N1CCN([N+]([O-])=NOc2cc(ON=[N+]([O-])N3CCN(C(=O)OCC)CC3)c([N+](=O)[O-])cc2[N+](=O)[O-])CC1
active: [1] 4.69 µM | [2] 4.69 µM | [3] 2.64 µM | [18] 6.62 µM | [8] 9.35 µM | [10] 2.35 µM | [13] 2.64 µM | [15] 5.26 µM
inactive: [4] | [9]
